# Experimental data as given in PubChem BioAssay.
# Calls of active or inactive are those of the source.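 How the source made its calls, unless noted: active means inhibition above 20% together with a positive visual image hit; inconclusive means visual image hit but inhibition not above 20%; inactive means no visual image hit.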
# Key:
# [1] = inhibitors of TNFa-induced NFkB p65 translocation, primary screen, imaging, HUVEC, MLSMR starter and 10KST1 sets (AID 438); conditions: HUVEC TNFa-induced p65 nuclear translocation; cell count: measured here: nuclei count (cytotoxicity indicator), at 2.08 µM; inhibition: at 2 µM, stronger effect = higher value, 0% TNFa-plus-vehicle, 100% no-TNFa wells;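 further: compound added about 3h40 before a 20 min TNFalpha stimulation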;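 on inhibition: signal is the nuclear over cytoplasmic p65 intensity ratio per well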
# [2] = inhibitors of mutant huntingtin aggregation, primary screen, imaging, exon1htt(103Q)mCFP cells, high-content imaging (AID 483;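 active means visual image review flags a hit and inhibition of aggregation exceeds 20%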;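 further: compound exposure lasted 3 days before fixation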;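 on nuclei count: percent of the per-plate median nuclei count of sample wells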); conditions: exon1htt(103Q)mCFP cell line, aggregate imaging, at 2 µM; inhibition of aggregation: stronger effect = higher value; nuclei count: measured here: cell count, toxicity
# [3] = inhibitors of E-selectin induction by TNFa, primary screen, imaging, HUVEC, immunofluorescence, MLSMR starter and 10KST1 sets (AID 487;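 active means visually confirmed hit in the image check and inhibition above 20%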;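 on inhibition: signal is fraction of cell area covered by stained E-selectin grains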;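 on nuclei count: 100% = median nuclei count of all wells on the same plate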); conditions: HUVEC TNFalpha-induced E-selectin immunofluorescence imaging, at 2 µM; inhibition: stronger effect = higher value; nuclei count: measured here: cell number, toxicity
# [4] = molecular target: Voltage-gated potassium channel subunit beta-2 (Rattus norvegicus) (UniProt P62483); experiment: KvBeta enzyme negative modulators, primary screen, biochemical, NADPH fluorescence (AID 622;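 active means fluorescence slope higher than the sample average by over 3 SD, cut at about -0.22 in these data, passing the limit was not always enough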;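 further: slope of raw intensity against log time taken from 70 to 1610 s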); conditions: recombinant KvBeta, 4-cyanobenzaldehyde reduction, at 10 µM, stronger effect = higher value
# [5] = molecular target: Voltage-gated potassium channel subunit beta-2 (Rattus norvegicus) (UniProt P62483); experiment: KvBeta positive modulators, primary screen, biochemical, NADPH fluorescence (AID 623;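 active means NADPH fluorescence slope more negative than the mean of all samples by about 3 SD, 99.7% confidence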;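 further: fluorescence intensity change per second fitted from 20 to 320 s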); conditions: Recombinant KvBeta, NADPH fluorescence decrease slope, 10 min; at 10 µM; stronger effect = lower value
# [6] = molecular target: Alpha-2C adrenergic receptor (Homo sapiens) (UniProt P18825); experiment: modulators of alpha2C/GIRK thallium flux, primary screen, cell-based, HEK293 alpha2C/GIRK1/2 (AID 624;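 active means fluorescence slope after compound addition differing from the mean of all screened samples at 99.7% confidence, in either direction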;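 further: slope of fluorescence ratio to pre-addition baseline per second over 15 to 24 s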); conditions: thallium flux BTC fluorescence, at 10 µM, actives lie on both sides
# [7] = inhibitors of Sendai virus-induced IRF3 signaling, primary screen, TLR/RLR signaling modifier project, cell-based, Sendai virus stimulus, luciferase, 10K MLSCN set (AID 602276;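 active means inhibition at or above 50% at 10 µM; inactive means inhibition below 50%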;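 further: firefly luciferase from ISG56 promoter only with Renilla not read in this screen; 0% = Sendai virus plus DMSO and 100% = medium plus DMSO without virus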); conditions: HEK293 RL24 IRF3 luciferase reporter, at 10 µM, stronger effect = higher value
# [8] = inhibitors of poly I:C-induced TLR3 signaling, primary screen, cell-based, poly I:C stimulus, luciferase, 10K MLSCN set (AID 602277;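 active means inhibition of the reporter signal at or above 50%; inactive means inhibition below 50%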); conditions: HEK293-TLR3 RL24 IRF3 luciferase reporter, at 10 µM, stronger effect = higher value
# Chain of Voltage-gated potassium channel subunit beta-2 (Rattus norvegicus) (P62483 whole entry, looked up): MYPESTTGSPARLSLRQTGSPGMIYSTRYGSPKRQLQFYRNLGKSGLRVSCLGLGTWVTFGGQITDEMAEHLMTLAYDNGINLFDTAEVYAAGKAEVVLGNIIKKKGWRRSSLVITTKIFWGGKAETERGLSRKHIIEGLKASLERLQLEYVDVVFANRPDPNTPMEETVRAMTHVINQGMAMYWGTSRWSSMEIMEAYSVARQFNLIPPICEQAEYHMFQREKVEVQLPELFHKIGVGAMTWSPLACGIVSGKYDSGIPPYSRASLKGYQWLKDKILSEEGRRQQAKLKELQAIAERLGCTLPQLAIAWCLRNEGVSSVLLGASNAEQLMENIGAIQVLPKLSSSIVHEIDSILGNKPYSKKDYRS
# Chain of Alpha-2C adrenergic receptor (Homo sapiens) (P18825 whole entry, looked up): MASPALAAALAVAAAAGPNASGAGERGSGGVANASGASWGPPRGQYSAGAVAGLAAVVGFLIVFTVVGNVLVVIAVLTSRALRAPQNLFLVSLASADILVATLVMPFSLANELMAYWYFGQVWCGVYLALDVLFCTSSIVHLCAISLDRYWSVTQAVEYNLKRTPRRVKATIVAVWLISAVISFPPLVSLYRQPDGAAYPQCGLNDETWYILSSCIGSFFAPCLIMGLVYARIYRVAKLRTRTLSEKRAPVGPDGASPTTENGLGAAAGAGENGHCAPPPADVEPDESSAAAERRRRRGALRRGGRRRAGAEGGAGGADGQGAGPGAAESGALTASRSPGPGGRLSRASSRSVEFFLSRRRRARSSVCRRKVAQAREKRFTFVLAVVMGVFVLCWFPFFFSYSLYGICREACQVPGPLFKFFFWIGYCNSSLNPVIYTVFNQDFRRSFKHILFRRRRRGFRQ
Compound,cell count [1],inhibition [1],inhibition of aggregation [2],nuclei count [2] [%],inhibition [3],nuclei count [3] [%],fluorescence slope [4],NADPH fluorescence slope [5],slope [6],inhibition [7],inhibition [8]
Cc1nc2ccccc2c2oc(C(=O)NCC3COc4ccccc4O3)cc12 (stereo not drawn),532,7.6% (inactive),-11.9% (inactive),91.7,3.3% (inactive),99,-0.569 (inactive),-1.4e-05 (inactive),0.00744 (inactive),9.7% (inactive),-3.35% (inactive)
Cc1ccc(-c2nc3cnccn3c2Nc2ccc3c(c2)OCO3)o1,913,2.3% (inactive),2.9% (inactive),130,-109% (inactive),114,-0.483 (inactive),-6.6e-05 (inactive),0.00517 (inactive),5.62% (inactive),34.7% (inactive)
COc1ccc2[nH]c(=O)c(CN(Cc3cccs3)S(=O)(=O)c3cccc4nsnc34)cc2c1,510,-4.2% (inactive),-15.3% (inactive),110,-68.8% (inactive),110,-0.523 (inactive),-0.000153 (inactive),0.00524 (inactive),8.33% (inactive),71.5% (active)
Fc1ccc(-c2csc3nnc(SCc4cccnc4)n23)cc1,376,4.4% (inactive),-9.6% (inactive),97.5,-30% (inactive),116,-0.312 (inactive),-2.7e-05 (inactive),0.00572 (inactive),1.55% (inactive),20.4% (inactive)
S=C(c1cccs1)N1CCCC1,708,-25.9% (inactive),-3.8% (inactive),105,22.3% (inactive),100,-0.421 (inactive),-4e-05 (inactive),0.00656 (inactive),-7.06% (inactive),6.9% (inactive)
CC1(C)CC(CCNC(=O)c2ccco2)CC(C)(C)N1,387,2.3% (inactive),1.2% (inactive),86.4,-91.3% (inactive),81.4,-0.473 (inactive),-1.8e-05 (inactive),0.00616 (inactive),12% (inactive),12.3% (inactive)
Cc1ccc2cc(CN(Cc3ccc(F)cc3)Cc3nnnn3C3CCCC3)c(=O)[nH]c2c1,702,-10.8% (inactive),-13.3% (inactive),103,-40.7% (inactive),98.8,-0.311 (inactive),-4.1e-05 (inactive),0.00514 (inactive),10.6% (inactive),13.8% (inactive)
Cc1ccccc1NS(=O)(=O)c1cc(S(C)(=O)=O)ccc1Cl,552,7.7% (inactive),-3% (inactive),102,-43.9% (inactive),119,-0.436 (inactive),2.4e-05 (inactive),0.00562 (inactive),-5.83% (inactive),4.63% (inactive)
O=C(O)C1C2C=CC(C3CC23)C1C(=O)NCCc1ccccc1 (stereo not drawn),494,-7.5% (inactive),19.2% (inactive),54,-50% (inactive),104,-0.467 (inactive),-3.5e-05 (inactive),0.00628 (inactive),-3.61% (inactive),11.6% (inactive)
O=C1C(Cl)=C(NCC2CCCO2)C(=O)N1CCc1ccccc1 (stereo not drawn),711,-10% (inactive),9.2% (inactive),102,27.8% (inactive),107,-0.448 (inactive),1.5e-05 (inactive),0.00576 (inactive),-53.6% (inactive),-108% (inactive)
CCOC(=O)c1ccc(NC(=O)COc2ccc(-n3cnnn3)cc2)cc1,354,-0.5% (inactive),-2.9% (inactive),60.6,5% (inactive),102,-0.405 (inactive),-1.2e-05 (inactive),0.00538 (inactive),1.41% (inactive),11.4% (inactive)
O=C(O)C1C2CCC(O2)C1C(=O)NCCC1=CCCCC1 (stereo not drawn),465,10.4% (inactive),-18.3% (inactive),105,-112% (inactive),117,-0.331 (inactive),-5.8e-05 (inactive),0.0055 (inactive),1.86% (inactive),13.6% (inactive)
COC(=O)CSc1nc2ncc(Cl)cc2[nH]1,542,8.6% (inactive),-23.3% (inactive),106,-49.2% (inactive),106,-0.462 (inactive),-6.4e-05 (inactive),0.00642 (inactive),15.8% (inactive),25.3% (inactive)
Cn1c(/C=N/n2cnnc2)nc2ccccc21,448,3.5% (inactive),-4.4% (inactive),114,-12.1% (inactive),123,-0.0404 (active),-7e-06 (inactive),0.00495 (inactive),6.17% (inactive),35.3% (inactive)
Cc1nn(-c2ccccc2)c2sc(C(=O)N3CCOCC3)cc12,536,-4.4% (inactive),-1.9% (inactive),115,-11.9% (inactive),118,-0.398 (inactive),1.4e-05 (inactive),0.00676 (inactive),-21.4% (inactive),-21.6% (inactive)
Cc1cc(C)n(-c2ccc(C(=O)Nc3ccc4c(c3)OCCO4)cc2)n1,529,-16.3% (inactive),-2.4% (inactive),103,11.9% (inactive),110,-0.254 (inactive),-2.3e-05 (inactive),0.00537 (inactive),-19.7% (inactive),-108% (inactive)
O=c1[nH]cnc2c1nc(SCc1ccccc1)n2C1OC(CO)C(O)C1O (stereo not drawn),459,14.3% (inactive),10.4% (inactive),71.9,-9.9% (inactive),110,-0.597 (inactive),1.2e-06 (inactive),0.00624 (inactive),10.8% (inactive),24% (inactive)
COc1cccc(C2C(C(=O)c3ccc(C)o3)=C(O)C(=O)N2CCCN(C)C)c1 (stereo not drawn),239,-10.9% (inactive),45.3% (active),83.9,-110% (inactive),111,-0.592 (inactive),-5.1e-05 (inactive),0.00639 (inactive),10.4% (inactive),15.6% (inactive)
Cc1cccc(C2CC(c3ccc(Cl)cc3)Nc3nc(N)nn32)c1 (stereo not drawn),598,-2.4% (inactive),18.5% (inactive),58.9,-0.5% (inactive),102,-0.525 (inactive),-4.5e-05 (inactive),0.00816 (inactive),4.61% (inactive),25.1% (inactive)
O=C(Nc1cccnc1)c1noc2c1CCCCC2,253,-3.9% (inactive),14.8% (inactive),98.5,-1.4% (inactive),113,-0.325 (inactive),-1.6e-05 (inactive),0.00304 (inactive),33.4% (inactive),-4.09% (inactive)
COc1ccc(NC(=O)CSc2nnc(-c3ccccc3)n2N)cc1,438,0% (inactive),4.9% (inactive),103,-13.6% (inactive),114,-0.38 (inactive),9.8e-06 (inactive),0.00577 (inactive),15.8% (inactive),24% (inactive)
COc1ccccc1OCCCn1c(=O)oc2ccccc21,219,3.7% (inactive),3.2% (inactive),91.4,-46.5% (inactive),94.4,-0.506 (inactive),-4.3e-05 (inactive),0.00513 (inactive),-13.6% (inactive),-42.9% (inactive)
Cn1c(=O)[nH]c(=O)c2c1nc(NCCCn1ccnc1)n2Cc1cccc(Br)c1,663,-12.9% (inactive),8.6% (inactive),68.9,-53.6% (inactive),112,-0.403 (inactive),-2.8e-05 (inactive),0.006 (inactive),16.8% (inactive),26.1% (inactive)
COc1ccccc1C(=O)N1CCN(C(=O)c2ccncc2)CC1,252,7.8% (inactive),-2.8% (inactive),92.4,12.3% (inactive),76.2,-0.515 (inactive),-1.9e-05 (inactive),0.00571 (inactive),8.46% (inactive),6.89% (inactive)
COc1ccccc1Nc1nc(N)nc(-c2cc3ccccc3o2)n1,153,1.2% (inactive),-7.1% (inactive),89.1,25.7% (inactive),85.7,-0.332 (inactive),-3.9e-05 (inactive),0.00555 (inactive),-39.9% (inactive),-99.9% (inactive)
Cc1ccc(C(=O)N2CCCC(c3nc4c(nnn4Cc4ccccc4)c(=O)[nH]3)C2)cc1 (stereo not drawn),671,-6.5% (inactive),-2.8% (inactive),118,-44.4% (inactive),104,-0.38 (inactive),-5.9e-05 (inactive),0.00676 (inactive),13.8% (inactive),21.2% (inactive)
CC1=C(C(=O)OC2CCCCC2)C(c2ccc(C)o2)C2=C(CC(C)(C)CC2=O)N1 (stereo not drawn),493,-2.4% (inactive),3.3% (inactive),122,-13.3% (inactive),112,-0.25 (inactive),-1.1e-05 (inactive),0.0052 (inactive),7.33% (inactive),29.1% (inactive)
Cc1cccnc1NC(=O)CCCN1C(=O)c2ccccc2C1=O,366,1.7% (inactive),-11.4% (inactive),102,-32.4% (inactive),87.7,-0.409 (inactive),-6.3e-05 (inactive),0.00485 (inactive),11.3% (inactive),10.4% (inactive)
